According to paper PMC5540273 (PLoS ONE, 2017):

Experiments:
Details in all cases: concentration: 1 μM, replicates: in singlicate; n = 1
[1] = system: CLK2
[2] = system: CLK3
[3] = system: CLK4
[4] = system: CSF1R-autoinhibited
[5] = system: CSF1R
[6] = system: CSK
[7] = system: CSNK1A1L
[8] = system: CSNK1A1
[9] = system: CSNK1D
[10] = system: CSNK1E
[11] = system: CSNK1G1
[12] = system: CSNK1G2
[13] = system: CSNK1G3
[14] = system: CSNK2A1
[15] = system: CSNK2A2
[16] = system: T1, CTK
T1 construct: gene MATK

[17] = system: DAPK1
[18] = system: DAPK2
[19] = system: DAPK3
[20] = system: T2, DCAMKL1
T2 construct: gene DCLK1
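Also: KINOMEscan kinase panel screen.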

Row | SMILES | %Inh [1] | %Inh [2] | %Inh [3] | %Inh [4] | %Inh [5] | %Inh [6] | %Inh [7] | %Inh [8] | %Inh [9] | %Inh [10] | %Inh [11] | %Inh [12] | %Inh [13] | %Inh [14] | %Inh [15] | %Inh [16] | %Inh [17] | %Inh [18] | %Inh [19] | %Inh [20]
1 | O=C(Nc1n[nH]c2cc(-c3cccs3)ccc12)C1CC1 [SB-731284] | 21% | 13% | 0% | 0% | 0% | 13% | 0% | 20% | 0% | 8% | 0% | 0% | 0% | 62% | 80% | 45% | 12% | 2% | 3% | 12%
2 | NCCC(NC(=O)c1cc(Br)c(-c2ccnc3[nH]ccc23)s1)c1ccccc1.O=C(O)C(F)(F)F.O=C(O)C(F)(F)F (centres unmarked) [GSK1307810] | 37% | 54% | 46% | 43% | 18% | 0% | 71% | 93.9% | 94.1% | 94.1% | 83% | 99% | 99.2% | 98.9% | 94.7% | 0% | 6% | 28% | 29% | 25%
3 | O=C1NC(=O)C(c2ccccc2Cl)=C1Nc1cccc(Cl)c1 [SB-342409] | 73% | 7% | 28% | 0% | 33% | 0% | 9% | 0% | 16% | 17% | 14% | 0% | 26% | 0% | 0% | 24% | 0% | 0% | 15% | 13%
4 | Cc1ccc(NC(=O)c2ccc(Cl)c(Cl)c2)cc1-c1ccc(C(=O)Nc2ccncc2)cc1 [GSK1398460] | 0% | 17% | 17% | 7% | 99.9% | 1% | 8% | 0% | 7% | 18% | 12% | 16% | 36% | 0% | 2% | 0% | 11% | 0% | 18% | 22%
5 | CCNc1nccc(-c2c(-c3ccc(F)cc3)ncn2C2CCN(C)CC2)n1 | 45% | 0% | 13% | 0% | 0% | 25% | 56% | 93% | 98.6% | 99.9% | 7% | 1% | 0% | 44% | 17% | 100% | 24% | 15% | 10% | 13%
6 | Cn1cc(-c2ccc3c(c2)CCN3C(=O)Cc2cc(F)cc(F)c2F)c2c(N)ncnc21 [GSK2634140] | 0% | 24% | 16% | 0% | 87% | 0% | 17% | 0% | 13% | 47% | 23% | 8% | 18% | 12% | 0% | 0% | 0% | 0% | 0% | 0%
7 | Cc1ccc(C)c(NC(=O)Nc2ccc(C)c(-c3ccc(C(=O)Nc4ccncc4)cc3)c2)c1 [GSK1398473] | 0% | 3% | 0% | 0% | 89% | 0% | 11% | 0% | 0% | 30% | 3% | 15% | 32% | 15% | 0% | 0% | 26% | 0% | 2% | 13%
8 | CCn1cnc2c(NCc3ccccc3)ncnc21 [SKF-96418] | 10% | 0% | 14% | 0% | 0% | 0% | 0% | 18% | 20% | 16% | 0% | 0% | 0% | 0% | 0% | 34% | 0% | 0% | 11% | 33%
9 | Cc1ccc(O)cc1Nc1ccnc2ccc(C(C)(C)C)cc12 [GW856805] | 26% | 0% | 3% | 0% | 32% | 53% | 20% | 40% | 13% | 1% | 19% | 5% | 0% | 1% | 7% | 21% | 13% | 8% | 7% | 2%
10 | COc1cccc(-c2nc(-c3ccccc3)[nH]c2-c2ccncc2)c1 [SB-610250] | 0% | 27% | 8% | 0% | 2% | 0% | 19% | 47% | 66% | 68% | 0% | 0% | 22% | 0% | 0% | 0% | 0% | 0% | 19% | 14%
